# About 2,200 (0.71%) of roughly 310,000 compounds showed an effect of 50% or more. The effect is printed as a negative number. What follows is part of a selection rich in strong results, with near analogues and random picks from the rest.
# Target: human ether-à-go-go-related gene (hERG) potassium channel (human, UniProt Q12809)
# Experiment: primary screen, population patch clamp on CHO cells stably expressing hERG; higher = less effect of the substance
# Chain of human ether-à-go-go-related gene (hERG) potassium channel (Q12809 whole entry, looked up): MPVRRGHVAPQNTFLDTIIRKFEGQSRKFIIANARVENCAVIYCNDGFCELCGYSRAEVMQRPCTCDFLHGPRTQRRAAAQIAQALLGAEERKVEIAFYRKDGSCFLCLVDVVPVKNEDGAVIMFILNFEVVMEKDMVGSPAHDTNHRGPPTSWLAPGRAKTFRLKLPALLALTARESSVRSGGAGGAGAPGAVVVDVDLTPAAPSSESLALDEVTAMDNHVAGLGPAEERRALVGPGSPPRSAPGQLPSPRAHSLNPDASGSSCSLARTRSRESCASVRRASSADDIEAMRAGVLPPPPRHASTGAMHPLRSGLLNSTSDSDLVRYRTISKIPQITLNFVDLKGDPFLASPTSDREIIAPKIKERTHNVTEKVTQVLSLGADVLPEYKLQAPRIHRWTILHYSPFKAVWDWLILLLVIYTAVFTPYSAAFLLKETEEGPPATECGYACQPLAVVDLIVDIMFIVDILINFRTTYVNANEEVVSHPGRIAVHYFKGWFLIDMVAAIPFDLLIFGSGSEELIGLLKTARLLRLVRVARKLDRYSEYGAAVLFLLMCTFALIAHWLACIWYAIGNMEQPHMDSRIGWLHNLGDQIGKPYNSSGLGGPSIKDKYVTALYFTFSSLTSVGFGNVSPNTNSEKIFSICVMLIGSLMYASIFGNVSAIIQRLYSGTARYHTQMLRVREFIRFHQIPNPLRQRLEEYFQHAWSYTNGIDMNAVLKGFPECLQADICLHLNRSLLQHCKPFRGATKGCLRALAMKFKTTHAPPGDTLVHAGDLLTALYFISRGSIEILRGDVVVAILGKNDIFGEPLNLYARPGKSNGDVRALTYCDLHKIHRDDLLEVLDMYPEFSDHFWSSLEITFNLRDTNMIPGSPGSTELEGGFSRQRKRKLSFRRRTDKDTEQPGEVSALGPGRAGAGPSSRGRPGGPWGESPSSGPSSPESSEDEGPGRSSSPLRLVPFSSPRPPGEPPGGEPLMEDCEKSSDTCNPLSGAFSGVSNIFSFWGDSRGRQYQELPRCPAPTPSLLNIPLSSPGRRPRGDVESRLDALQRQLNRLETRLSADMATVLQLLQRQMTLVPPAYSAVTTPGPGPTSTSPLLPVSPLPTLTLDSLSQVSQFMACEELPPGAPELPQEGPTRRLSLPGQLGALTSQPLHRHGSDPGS
row,Compound,"hERG current change (%, negative = inhibition) at 1uM"
1,CC(OC(=O)/C(C#N)=C/c1ccc(N(C)C)cc1)C(=O)NCc1ccco1 (centres unmarked),6.56%
2,O=C(CSc1nc2c(sc3ccccc32)c(=O)n1CCCN1CCOCC1)NCC1CCCO1 (centres unmarked),2.38%
3,CN(C)CCCn1cnc2c(c1=N)C(c1ccccc1)c1ccc3ccccc3c1O2 (centres unmarked),-61.9%
4,O=C(CN1CCN(CC(=O)Nc2cccc(F)c2)CC1)Nc1ccc(-c2ccccc2)cc1,13.6%
5,COc1ccccc1N1CCN(CCCCOc2c(OC)cccc2OC)CC1.O=C(O)C(=O)O,-38.6%
6,N#Cc1ccccc1OCCCN1CCC(Cc2ccccc2)CC1.O=C(O)C(=O)O,-83%
7,C/C(=N/NC(=O)c1ccc(Br)o1)c1ccc(C)o1,0.861%
8,Cc1ccccc1CN1CCN(CC(=O)NCCCN2CCN(c3ccc(F)cc3)CC2)C1=O,-52%
9,CCOc1cc(CN2CCCC(CO)(Cc3ccc(F)cc3F)C2)ccc1OC (centres unmarked),-10.8%
10,CCN(CC)S(=O)(=O)c1cc(C(=O)N(C)CC(=O)Nc2ccc(Cl)cc2)ccc1Cl,-1.15%
11,COc1ccc(-n2c(NN)nc3sc4c(c3c2=O)CCCC4)cc1,-9.75%
12,CCCN1C2=NCCN2c2ccccc21.Cl,0.0662%
13,COc1ccc2[nH]c(C(=O)NCCc3ccccc3)cc2c1,17.2%
14,CCOC(=O)c1oc2ccccc2c1NC(=O)c1cccs1,0.447%
15,COc1ccc(N2CCN(C(=O)c3cccc(Br)c3)CC2)c([N+](=O)[O-])c1,-85.9%
16,Cn1c(=O)n(C)c2cc(NC(=O)CSc3nnc(-c4ccccc4O)n3-c3ccccc3)ccc21,6.95%

row,Compound,"hERG current change (%, negative = inhibition) at 1uM"
1,CCNS(=O)(=O)c1ccc(CCC(=O)N2CCN(c3ccccc3)CC2)cc1,3.97%
2,COc1ccc(NC(=O)Nc2cccc(OC)c2)cc1,-2.63%
3,OC(COC(c1ccccc1)c1ccccc1)CN1CCc2ccccc2C1 (centres unmarked),-75.3%
4,CC(OC(=O)CC1CCCCC1)C(=O)Nc1cccc(C#N)c1 (centres unmarked),6.92%
5,CNCc1cc2ccc(C)cc2[nH]c1=O,-6.99%
6,N#C/C(=C/c1ccc(N2CCCCCC2)o1)c1ccc(F)cc1,16.2%
7,CCOc1ccc(C(=O)NCC(C)NC(=O)c2ccc(OCC)cc2)cc1 (centres unmarked),22.5%
8,c1cncc(-c2nc3ccccn3c2Nc2ccc3c(c2)OCCO3)c1,4.02%
9,CCOc1ccc(C(=O)N2CCN(Cc3ccccc3)CC2)cc1,-60.3%
10,O=C(CN1CCCc2ccccc21)NCc1ccc2c(c1)OCO2,9.15%
11,COc1ccc(N2CCN(C(=O)CSc3ccccc3)CC2)cc1,12.7%
12,CCCCCn1c(=O)[nH]c2cc(C(=O)NCCN3CCOCC3)ccc2c1=O,6.68%
13,Cc1ccc(Sc2ncccc2C(=O)O)cc1C,15.6%
14,Cc1cc(N2CCN(S(=O)(=O)c3ccc(Br)cc3)CC2)n2ncnc2n1,-84.8%
15,Cc1cccn2c(=O)c3cc(C(=O)NCCN4CCOCC4)c(=N)n(CCN4CCOCC4)c3nc12,12.2%
16,Cc1cc(S(=O)(=O)N2CCN(c3c(C)cccc3C)CC2)ccc1F,-0.574%

# Source: article PMC4336329 (PLoS ONE, 2015)
